From paper PMC12136788 come the findings set out here.

Numbering of substitutions follows the chain as printed. The full ranking holds about 24,000 sequences; the median of “enrichment r” is about 0.99, and the highest 2% start at about 3.7. The list comes from a sample in which the highest values are over-represented; it also holds similar and randomly drawn sequences.

T1: UNK ZnF1-3 (human, UniProt Q9C0B0 31-174)
T1 sequence: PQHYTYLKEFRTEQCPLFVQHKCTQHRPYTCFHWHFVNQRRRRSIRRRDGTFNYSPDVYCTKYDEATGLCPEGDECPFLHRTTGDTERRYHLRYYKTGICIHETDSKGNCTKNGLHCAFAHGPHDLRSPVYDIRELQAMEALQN

B1: chr2:126475859:126475860:-_ENSMUSG00000027361_ENSMUST00000110424|mus_mus|FALSE|FALSE (ssRNA)
RNA: GGGAGUUCUACAGUCCGACGAUCAGUUUCUGAAGAAUUGGACAAUGGGGCAGAAGCUUCAGCUAAGGCAGCUAACGUAGCUAAUACUGACGUAGAGGAGUUUCCAAACUGAACAGCAGAUACUCCUGUUUCAUCUGUGAGGUUCAACAGAGGAUUGAGCAUCA
B2: chr17:25041749:25041750:-_ENSMUSG00000024163_ENSMUST00000117509|mus_hu|FALSE|FALSE (ssRNA)
RNA: GGGAGUUCUACAGUCCGACGAUCCGAGGGAUAGGGGCGCUUGGCCGGAGGGGGGCUGGAGGAAGAGCUGAAGAGGCGGCUGAAGAACUGCCAGAUGGUCGACUUCUUCUUCUCCUGGACGGAUGGGUGCUCUCGGGACGCUCUCAACAGAGGAUUGAGCAUCA
B3: chr17:60770872:60770873:+_ENSG00000011028_ENST00000303375|hu_hu|hu_hu_hu_mus_True|1_8 (ssRNA)
RNA: GGGAGUUCUACAGUCCGACGAUCUCUUUAAAAAAAAAAAAAAAAAGACAAACAAUAAUAGCACAUUUCGAGAAUCAAGAACUACAAUAGAGGGUCCGCUUUGAGUUUUUGUUCACAUCGUCCUGCAACGCUGUCGCACCAGGACAACAGAGGAUUGAGCAUCA
B4: chr17:60770872:60770873:+_ENSG00000011028_ENST00000303375|hu_hu|hu_hu_hu_mus_True|18_58 (ssRNA)
RNA: GGGAGUUCUACAGUCCGACGAUCUCUUUAAAAAAAAAAAAAAAAAGACAAACAAUAAUAGCACAUUUCGAGAAUCAUCAACUACAGUAGAGGGUCCGCUUUGAGUUUUUGUUCACAACAUUGUCCCCUGGGACACGGGGACUGCAACAGAGGAUUGAGCAUCA
B5: chr17:60770872:60770873:+_ENSG00000011028_ENST00000303375|hu_hu|hu_hu_hu_mus_True|48_58 (ssRNA)
RNA: GGGAGUUCUACAGUCCGACGAUCUCUUUAAAAAAAAAAAAAAAAAGACAAACAAUAAUAGCACAUUUCGAGAAUCAUCAACUACAGAGAAAGGGCCGCUUUGAGUUUUUGUUCACAUCGUCCUGCACUGGGACACGGGGACUGCAACAGAGGAUUGAGCAUCA
B6: chr17:60770872:60770873:+_ENSG00000011028_ENST00000303375|hu_mus|FALSE|FALSE (ssRNA)
RNA: B5 RNA with U77A, C78G, G86A, A87U, G88A, A89G, A91G, G94U
B7: chr17:60770872:60770873:+_ENSG00000011028_ENST00000303375|hu_hu|hu_hu_hu_mus_True|18_18 (ssRNA)
RNA: B4 RNA with U77A, C78G, G86A
B8: chr17:60770872:60770873:+_ENSG00000011028_ENST00000303375|hu_hu|hu_hu_hu_mus_True|48_88 (ssRNA)
RNA: B5 RNA with A47U, C48U, A49U, C52A, U55C, U77A, C78G, G86A
B9: chr17:60770872:60770873:+_ENSG00000011028_ENST00000303375|hu_hu|hu_hu_hu_mus_True|18_48 (ssRNA)
RNA: B4 RNA with U77A, C78G, G86A, U87A, A88G, G89A, G91A, U94G
B10: chr17:60770872:60770873:+_ENSG00000011028_ENST00000303375|hu_hu|hu_hu_hu_mus_True|88_88 (ssRNA)
RNA: GGGAGUUCUACAGUCCGACGAUCUCUUUAAAAAAAAAAAAAAAAAGUUUAAAAACAAUAGCACAUUUCGAGAAUCAAGAACUACAAUAGAGGGUCCGCUUUGAGUUUUUGUUCACAUCGUCCUGCACUGGGACACGGGGACUGCAACAGAGGAUUGAGCAUCA
B11: chr17:60770872:60770873:+_ENSG00000011028_ENST00000303375|hu_hu|hu_hu_hu_mus_True|18_88 (ssRNA)
RNA: B10 RNA with U117A, G119A, C121U, C122G, G124C, A126C
B12: chr17:60770872:60770873:+_ENSG00000011028_ENST00000303375|hu_hu|hu_hu_hu_mus_True|1_1 (ssRNA)
RNA: B3 RNA with A127C, C128U, C130G, U131G, G132A, U133C, C134A, G135C, C136G
B13: chr17:60770872:60770873:+_ENSG00000011028_ENST00000303375|hu_hu|hu_hu_hu_mus_True|48_48 (ssRNA)
RNA: B5 RNA with U77A, C78G, G86A

The experiment has as its target T1, UNK ZnF1-3. Kind of experiment: nsRBNS (natural sequence RNA bind-n-seq); RBNS binding buffer (assumed for nsRBNS): 25 mM Tris pH 7.5, 150 mM KCl, 3 mM MgCl2, 0.01% Triton X-100, 500 ug/ml BSA, 20 U/ml SUPERase-In, 4 C; UNK is unkempt and MSI1 is Musashi-1; names of the RNAs are library labels; protein concentration not given here; high values mean tight binding.
The molecule B1 came in with a binding signal of 1.31 enrichment R.
Molecule B2 returned a binding signal of 1.43 enrichment R.
Regarding B3, the binding signal turned out to be 3.63 enrichment R.
Then B4, with 3.65 enrichment R.
Then B5, with 3.59 enrichment R.
For the molecule B6, the binding signal came to 4.24 enrichment R.
B7 yielded a binding signal of 4.15 enrichment R.
Then B8, with 3.6 enrichment R; and B9, with 3.63 enrichment R.
B10: the binding signal was determined as 4.21 enrichment R.
Take B11: the binding signal came to 3.34 enrichment R.
B12: the binding signal was determined as 3.11 enrichment R.
Take B13: the binding signal stood at 3.87 enrichment R.
